Compounds with a hit are over-represented: about 3.3% of the library has one in this group of screens.
AmpC detergent – inhibitors of E. coli AmpC beta-lactamase with detergent; P00811; AmpC hydrolysis of nitrocefin, absorbance 480 nm, 0.01% Triton; Potency, µM (titrated, usually from 114 µM), inactives show at the highest dose activity change, negative = inhibition, usual class: inhibitors; actives 0.041% (n = 370,000); AID 485294;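 further: 0% = no-compound wells and -100% = no-enzyme wells; nearly all actives have a fitted effect of over 25% in size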
Target sequence (P00811 whole entry, looked up): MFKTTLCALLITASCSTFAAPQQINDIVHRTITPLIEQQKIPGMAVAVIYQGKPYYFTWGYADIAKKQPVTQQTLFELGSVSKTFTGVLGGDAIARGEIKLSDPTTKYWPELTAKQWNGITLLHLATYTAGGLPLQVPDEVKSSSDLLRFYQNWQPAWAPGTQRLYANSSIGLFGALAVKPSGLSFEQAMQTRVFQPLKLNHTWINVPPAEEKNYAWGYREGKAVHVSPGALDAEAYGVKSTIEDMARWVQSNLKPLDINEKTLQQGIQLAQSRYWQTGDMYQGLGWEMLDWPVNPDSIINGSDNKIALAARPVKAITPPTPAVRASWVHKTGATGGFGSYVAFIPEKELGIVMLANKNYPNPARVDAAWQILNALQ
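AmpC (5.3 nM in the dispensed reagent) in 20 mM phosphate pH 7.0 with 0.01% (detergent screen) or 0.0001% Triton X-100 was preincubated with compounds for 15 min at room temperature. Nitrocefin was then added from an 800 uM solution, and hydrolysis was followed at 480 nm.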
AmpC no deterg – AmpC beta-lactamase inhibition without detergent; AmpC nitrocefin hydrolysis, absorbance 480 nm, 0.0001% Triton; Potency, µM (titrated, usually from 57.1 µM), for inactives: at the highest dose activity change, negative = inhibition, usual class: inhibitors; P00811; actives 0.52% (n = 330,000);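 further: plate controls were no compound for no effect and no enzyme for full effect; nearly all actives have a fitted effect of over 20% in size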
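AmpC (5.3 nM in the dispensed reagent) in 20 mM phosphate pH 7.0 with 0.01% (detergent screen) or 0.0001% Triton X-100 was preincubated with compounds for 15 min at room temperature. Nitrocefin was then added from an 800 uM solution, and hydrolysis was followed at 480 nm.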
TbPYK inhibitor – inhibitors of Trypanosoma brucei pyruvate kinase; TbPYK enzyme, Kinase-Glo Plus ATP luminescence, 45 min; Potency, µM (titrated, usually from 76.8 µM), inactives show at the top dose activity, negative = inhibition, usual class: inhibitors; actives 0.12% (n = 410,000); AID 624173; further: on the % scale 0 is the no-effect control and ±100 the full control effect; nearly all actives have a fitted effect of over 50% in size
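Activity of T. brucei pyruvate kinase was followed by Kinase-Glo Plus luminescence after the enzyme reacted 45 min at room temperature with 130 uM ADP (final) and substrate. Test compounds were added before ADP at multiple concentrations.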
Sm TGR block – blocks Schistosoma mansoni thioredoxin glutathione reductase | purified TGR, DTNB reduction, TNB absorbance 405 nm | Potency, µM (series often up to 114 µM), for inactives: at the top dose activity change, negative = inhibition, most hits filed as inhibitors | actives 3% (n = 360,000) | AID 485364; further: on the % scale 0 is the no-effect control and ±100 the full control effect; nearly all actives have a fitted effect of over 60% in size
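First, TGR (20 nM dispensed) and NADPH were mixed with compound. Second, a 15 min room-temperature incubation followed. Third, further NADPH and then DTNB were added to start the reaction. Finally, TNB absorbance was monitored kinetically.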
SARS PLpro yeast – inhibitors of SARS-CoV papain-like protease in yeast; S. cerevisiae expressing SARS-CoV PLpro, growth rescue; Potency, µM (titrated, usually from 32.9 µM), inactives show at the top dose activity, positive = growth rescue, hits mostly activators; actives 0.19% (n = 330,000); AID 485353; calls by dose curve; further: 0% is about no effect; nearly all actives have a fitted effect of over 55% in size
RE007 growth inh – less growth of the S. pombe RE007 Vpr strain; S. pombe RE007 Vpr strain, BacTiter-Glo ATP luminescence, 24 h; Potency, µM (series often up to 92.2 µM), inactives show at the top dose activity change, negative = less growth, most hits filed as inhibitors; actives 0.21% (n = 360,000); AID 651644; active means well fitted falling curve with a large enough effect; inconclusive means small, poorly fitted or top-dose-only effect; inactive means no such curve, though single readings can be large or run the other way; further: on the % scale 0 is the no-effect control and ±100 the full control effect; nearly all actives have a fitted effect of over 50% in size
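Fission yeast strain RE007, carrying one chromosomally integrated HIV-1 vpr copy, was seeded at OD 0.01 in PMG+AL medium with 23 nL pinned compound. After 24 h at 30 °C and 99% humidity, viability was read by BacTiter-Glo luminescence.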
Starred values were filed as active, the others as inactive; ? = inconclusive; nt = no result shown; [ ] = remark or other dose. Unless noted, the call rests on the fitted dose curve; in most records, active means well fitted curve in the direction sought with a large enough effect; inconclusive means small, poorly fitted or top-dose-only effect, or another doubt; inactive means no such curve, though single readings can be large; an effect the other way counts as inactive or inconclusive. Potency means the concentration at half of the fitted maximal effect.

SMILES | AmpC detergent | AmpC no deterg | TbPYK inhibitor | Sm TGR block | SARS PLpro yeast | RE007 growth inh
CCN(c1cccc(C)c1)S(=O)(=O)c1nnc(NC(=O)c2ccco2)s1 | -3.8% | -31.6% | -25.7% | 25.1µM* | 1.9% | 1.9%
Cc1nn(C(=O)c2ccccc2)c(C)c1Sc1ccc(Cl)cc1 | 18.8% | nt | 0.7% | 6.4% | nt | nt
Cn1c(/C=C/c2ccccc2)nc2ccccc21 | 0.7% | -27.8% | ? | 9.8% | -5.1% | ?
COC(=O)c1ccn(-c2nc(-c3ccc(Cl)cc3)cc(C(F)(F)F)n2)n1 | -8.2% | nt | 1.9% | 1.5% | nt | nt
COc1ccc2cc(C3CC(c4ccco4)=NN3S(C)(=O)=O)c(Cl)nc2c1 (stereo not given) | 2.5% | 35.1% | -5.8% | 6.31µM* | 0.2% | 0.8%
O=C1c2ccccc2-c2onc3ccc(N4CCCC4)c1c23 | 0.6% | 104.6% | -6.2% | 17.8µM* | 0.7% | ?
CCOc1cc(-c2nnc(SCC(=O)Nc3ccc(F)c(F)c3)nc2-c2ccc(OC)c(OCC)c2)ccc1OC | 0.8% | nt | -5.0% | -17.5% | nt | nt
CCN(CC(=O)Nc1ccc(C(C)=O)cc1)CC(=O)Nc1ccccc1C(F)(F)F | 4.9% | 17.0% | -0.1% | 31.6µM* | -4.9% | 4.3%
O=C(NCc1ccccn1)c1ccc(Cn2cc(Br)cn2)o1 | -1.3% | ? | 2.4% | ? | -0.3% | 6.3%
COc1cc(NC(=O)c2ccc(-c3nc(CSc4ccccc4)c(C)o3)cc2)cc(OC)c1 | -1.6% | nt | 3.6% | -8.1% | nt | nt
Cc1onc(-c2ccccc2)c1C(=O)NC(=S)NNC(=O)c1cc(-c2ccc(F)cc2)n[nH]1 | 2.0% | 2µM* | 0.9% | -6.5% | 25.5% | 6.4%
CCOc1ccccc1NC(=O)CSc1cc(=O)n(CC)c2ccccc12 | 7.2% | nt | 0.8% | 4.3% | nt | nt
COC(=O)c1c(NC(=O)COC(=O)c2ccc(NC(=O)CC#N)cc2)sc2c1CCCCC2 | 2.4% | 31.6µM* | 1.7% | 11.6% | 0.2% | 5.9%
COc1ccc(-c2nc3scc(CCNS(=O)(=O)c4ccc(C)cc4)n3n2)cc1 | -1.2% | nt | -1.3% | -3.0% | nt | nt
CC(C)N(C(=O)Cn1cc(SCC(=O)Nc2ccccc2C(F)(F)F)c2ccccc21)C(C)C | -2.8% | nt | 3.0% | -1.3% | nt | nt
CCCC(=O)N1c2nc(-c3ccco3)nn2C2(CCCCC2)[C@@H]2CCCC[C@@H]21 | 15.1% | nt | -9.5% | 35.5µM* | nt | nt
CC(C)CC(NC(=O)CCl)c1ccccc1 (stereo not given) | 0.3% | -17.0% | -9.0% | 39.8µM* | 13.7% | nt
O=C(COCc1cc(-c2cccs2)on1)NCc1ccccc1Cl | 5.3% | nt | -2.3% | -2.5% | nt | nt
O=C(CC(Nc1ccccc1)c1ccc(F)cc1)c1ccccc1 (stereo not given) | 1.3% | -26.3% | 4.7% | 3.8% | 2.0% | -6.6%
COc1ccc(NC(=O)c2c(NCc3ccc(C)o3)sc3c2CCC(C)C3)cc1 (stereo not given) | 8.9% | nt | ? | 10µM* | nt | nt
c1ccc(SSc2ccccn2)nc1 | nt | nt | ? | nt | nt | 44.7µM*
COc1ccc(S(=O)(=O)Nc2ccc(O)c(Sc3ncn[nH]3)c2)cc1 | ? | -27.2% | -6.5% | -10.4% | -0.1% | 4.9%
O=C(N/N=C/c1ccc(N2CCOCC2)s1)c1ccc(O)cc1 | nt | nt | 4.2% | nt | nt | 2.7%
COc1ccc(S(=O)(=O)N(CC(=O)Nc2cccnc2)c2ccc(Cl)cc2)cc1 | -4.5% | nt | 1.5% | 0.1% | nt | nt
c1ccc(CSc2nnc3c(n2)OC(c2ccco2)Nc2ccccc2-3)cc1 (stereo not given) | 1.8% | -20.9% | 1.5% | 11.2µM* | -17.6% | ?
SMILES | AmpC detergent | AmpC no deterg | TbPYK inhibitor | Sm TGR block | SARS PLpro yeast | RE007 growth inh
COc1cc2c(cc1OC)C1O[C@](c3ccsc3)(C2)Oc2cc(-c3ccccc3)oc(=O)c21 | -8.0%[22.9 µM] | -26.7%[11.4 µM] | nt | 7.08µM* | 6.7%[6.58 µM] | nt
O=C(c1ccc(CS(=O)c2ccccc2Cl)o1)N1CCOCC1 (stereo not given) | 0.1% | -12.4% | -10.1% | 31.6µM* | 2.1% | 4.6%
O=C(C1CCN(C2CC(=O)N(c3cccc(Cl)c3)C2=O)CC1)N1CCCC1 (stereo not given) | ? | 16.8% | 4.1% | 22.4µM* | -10.6% | 12.6µM*
O=C(O)CC(CNS(=O)(=O)c1ccccc1)c1ccccc1 (stereo not given) | ? | 2.51µM* | 0.8% | 8.2% | 6.0% | 2.9%
CCOc1ccccc1/C=C/C(=O)NCC(=O)N1CCC(N(C)C2CCCCC2C)CC1 (stereo not given) | -2.0% | 15.3% | -1.7% | 6.31µM* | 3.8% | -15.5%
Nc1c(N(Cc2ccco2)C(=O)c2cccc(Cl)c2)c(=O)[nH]c(=O)n1Cc1ccccc1 | -4.6% | -27.5% | -0.5% | 39.8µM* | 0.9% | 0.2%
Cc1ccc(NC(=O)CSc2ccc(-c3ccco3)nn2)cc1 | 5.0% | -34.0% | -15.2% | 10µM* | -1.7% | 12.7%
CCc1[nH]c(=O)c(C#N)c2c1CSC(C)(C)C2 | -7.4% | -23.9% | -6.4% | ? | -7.1% | 2.3%
Cn1nnnc1SCC(=O)Nc1ccc(Br)cc1Br | nt | -12.1% | -1.8% | nt | -1.2% | 9.2%
Cc1ccc(S(=O)(=O)N(CC(O)CN2CCOCC2)c2cccc([N+](=O)[O-])c2)cc1 (stereo not given) | -5.0% | 58.7% | 2.3% | 7.5% | -1.1% | -12.4%
CCOC(=O)CCCCC(=O)c1[nH]c(=O)[nH]c1CSc1nc2ccccc2[nH]1 | -5.5% | -9.7% | -7.8% | 3.16µM* | -10.0% | -7.5%
Cc1ccc(NC(=O)Cc2sc(C)nc2-c2ccc(C)cc2)cc1 | -4.4% | -14.7% | -5.7% | 1.2% | -10.3% | -2.3%
O=C1OC(c2ccccc2)=C/C1=C\N1CCOCC1 | -0.2% | -28.1% | 0.6% | 20µM* | -5.3% | 15.9%
CC1=C(C(=O)Nc2ccccc2)C(c2ccc[nH]2)n2ncnc2N1 (stereo not given) | -0.6% | -39.6% | -13.3% | 28.2µM* | -2.4% | nt
O=C(c1cccc2cccc(O)c12)N1CCCCC1 | ? | -12.6% | 2.5% | 39.8µM* | -10.6% | ?
Cn1c(=O)c(=O)n(C)c2cc(N3CCCC3)c(NS(=O)(=O)c3ccc(Cl)cc3)cc21 | 1.0% | 55.6% | 0.0% | 50.1µM* | -5.9% | 1.3%
Cc1ccc(NCc2cccn2-c2nnc(N3CCC(C(=O)NCc4ccc(F)cc4)CC3)s2)cc1 | 3.6% | nt | 3.2% | -20.3% | nt | nt

Bioassay records (PubChem)
